# Article PMC7862700, “An all-to-all approach to the identification of sequence-specific readers for epigenetic DNA modifications on cytosine”
# Legend:
# Assay in all cases: DAPPL (digital affinity profiling via proximity ligation, sequencing); 10 mM Tris-HCl pH 7.5, 50 mM NaCl, 1 mM DTT, 4% glycerol, room temperature, 30 min; GST-TFs on glutathione beads, 16-mer random dsDNA library, 0.1% formaldehyde crosslink after washing; high values mean tight binding
# [1] = target: T1, FLI1 (Homo sapiens, UniProt Q01543 1-452); conditions: protein: recombinant; tags: N-terminal GST; dsDNA, one strand shown
# T1 sequence: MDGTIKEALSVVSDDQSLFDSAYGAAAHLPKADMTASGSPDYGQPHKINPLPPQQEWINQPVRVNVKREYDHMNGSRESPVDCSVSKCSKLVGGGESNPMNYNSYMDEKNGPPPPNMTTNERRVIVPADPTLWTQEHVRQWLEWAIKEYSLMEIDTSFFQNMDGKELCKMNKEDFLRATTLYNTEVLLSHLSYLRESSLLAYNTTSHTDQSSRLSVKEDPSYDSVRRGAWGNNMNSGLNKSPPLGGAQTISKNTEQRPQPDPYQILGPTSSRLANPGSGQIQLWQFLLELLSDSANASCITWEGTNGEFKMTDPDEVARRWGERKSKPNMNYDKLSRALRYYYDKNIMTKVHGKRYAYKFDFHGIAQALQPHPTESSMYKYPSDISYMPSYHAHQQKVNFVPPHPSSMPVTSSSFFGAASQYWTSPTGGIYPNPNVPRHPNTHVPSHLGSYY
# Method in brief: (§1)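 Beads coated with glutathione captured GST-fused human transcription factors that had been expressed in yeast, and the factors were then given DNA barcodes and pooled with a tag-only sample. The pools were incubated with 200 nmole of a random double-stranded 16-mer DNA library in Tris/NaCl/DTT/glycerol buffer for 30 min at room temperature, washed, crosslinked with 0.1% formaldehyde and proximity-ligated with BsaI/T4 ligase at 37 °C for 1 h. PCR amplification and Illumina NextSeq500 sequencing came last. Binding signal is each hexamer's read frequency for a factor divided by its frequency for the tag-only sample.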
# [2] = target: T2, ELK1 (Homo sapiens, UniProt P19419 1-428); conditions: protein: recombinant; tags: N-terminal GST; dsDNA, one strand shown
# T2 sequence: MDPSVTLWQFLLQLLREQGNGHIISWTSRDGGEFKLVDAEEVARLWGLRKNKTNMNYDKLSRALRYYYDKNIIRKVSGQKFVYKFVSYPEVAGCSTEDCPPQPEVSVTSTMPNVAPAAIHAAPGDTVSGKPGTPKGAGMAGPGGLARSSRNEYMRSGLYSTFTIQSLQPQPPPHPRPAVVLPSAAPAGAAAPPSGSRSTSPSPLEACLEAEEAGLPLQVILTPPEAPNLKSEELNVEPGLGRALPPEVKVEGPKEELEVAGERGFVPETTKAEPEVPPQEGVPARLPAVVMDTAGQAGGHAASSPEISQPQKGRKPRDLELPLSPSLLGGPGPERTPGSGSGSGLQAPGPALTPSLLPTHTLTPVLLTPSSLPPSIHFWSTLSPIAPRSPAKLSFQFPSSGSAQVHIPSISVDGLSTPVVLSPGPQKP
# Method in brief: as §1
# [3] = target: T3, GABPA (Homo sapiens, UniProt Q06546 1-454); conditions: protein: recombinant; tags: N-terminal GST; dsDNA, one strand shown
# T3 sequence: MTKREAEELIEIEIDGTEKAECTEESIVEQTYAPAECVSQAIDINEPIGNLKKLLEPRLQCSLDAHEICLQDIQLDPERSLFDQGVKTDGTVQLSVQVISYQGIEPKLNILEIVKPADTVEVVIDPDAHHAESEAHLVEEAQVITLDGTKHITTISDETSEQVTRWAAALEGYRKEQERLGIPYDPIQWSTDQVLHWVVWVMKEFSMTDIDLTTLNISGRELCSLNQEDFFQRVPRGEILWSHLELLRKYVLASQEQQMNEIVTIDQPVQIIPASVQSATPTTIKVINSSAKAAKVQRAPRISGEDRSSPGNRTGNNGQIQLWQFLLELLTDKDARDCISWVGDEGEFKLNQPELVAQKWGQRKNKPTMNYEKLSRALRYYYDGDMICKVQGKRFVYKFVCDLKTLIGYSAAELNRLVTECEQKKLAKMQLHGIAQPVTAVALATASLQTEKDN
# Method in brief: as §1
# [4] = target: T4, ERG (Homo sapiens, UniProt P11308 1-479); conditions: protein: recombinant; tags: N-terminal GST; dsDNA, one strand shown
# T4 sequence: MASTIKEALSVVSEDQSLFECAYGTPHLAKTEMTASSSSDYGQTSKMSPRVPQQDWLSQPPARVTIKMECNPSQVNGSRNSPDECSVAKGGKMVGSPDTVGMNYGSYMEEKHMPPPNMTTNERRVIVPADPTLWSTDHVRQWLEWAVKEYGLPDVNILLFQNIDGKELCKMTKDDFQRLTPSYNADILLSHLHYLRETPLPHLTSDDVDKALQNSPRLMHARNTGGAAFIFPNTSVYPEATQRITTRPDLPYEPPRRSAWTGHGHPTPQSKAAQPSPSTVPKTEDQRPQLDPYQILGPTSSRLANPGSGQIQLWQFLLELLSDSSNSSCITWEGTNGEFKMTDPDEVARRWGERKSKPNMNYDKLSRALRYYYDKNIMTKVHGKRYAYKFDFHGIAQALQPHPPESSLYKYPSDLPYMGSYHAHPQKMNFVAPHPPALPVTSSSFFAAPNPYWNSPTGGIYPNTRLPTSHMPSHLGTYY
# Method in brief: as §1
# [5] = target: ELF1 (Homo sapiens, UniProt P32519 1-619); conditions: protein: recombinant; tags: N-terminal GST; dsDNA, one strand shown
# Chain of ELF1 (P32519 whole entry): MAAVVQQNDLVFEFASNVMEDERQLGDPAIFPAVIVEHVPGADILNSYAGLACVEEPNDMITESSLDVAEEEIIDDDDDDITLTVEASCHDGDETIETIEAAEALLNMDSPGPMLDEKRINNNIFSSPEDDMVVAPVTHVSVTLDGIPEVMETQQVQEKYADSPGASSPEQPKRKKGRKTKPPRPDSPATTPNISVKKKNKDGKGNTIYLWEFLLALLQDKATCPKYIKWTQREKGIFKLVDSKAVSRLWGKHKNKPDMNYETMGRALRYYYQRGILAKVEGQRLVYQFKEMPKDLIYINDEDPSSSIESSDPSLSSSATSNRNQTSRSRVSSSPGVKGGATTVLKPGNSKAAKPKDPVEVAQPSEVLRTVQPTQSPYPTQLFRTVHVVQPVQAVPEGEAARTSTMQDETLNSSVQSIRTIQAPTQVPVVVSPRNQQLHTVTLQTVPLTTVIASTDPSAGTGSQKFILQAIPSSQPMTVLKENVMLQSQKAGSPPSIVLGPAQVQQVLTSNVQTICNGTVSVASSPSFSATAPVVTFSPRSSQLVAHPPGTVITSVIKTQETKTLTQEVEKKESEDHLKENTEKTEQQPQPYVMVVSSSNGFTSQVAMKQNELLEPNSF
# Method in brief: as §1
# [6] = target: T5, EHF (Homo sapiens, UniProt Q9NZC4 1-300); conditions: protein: recombinant; tags: N-terminal GST; dsDNA, one strand shown
# T5 sequence: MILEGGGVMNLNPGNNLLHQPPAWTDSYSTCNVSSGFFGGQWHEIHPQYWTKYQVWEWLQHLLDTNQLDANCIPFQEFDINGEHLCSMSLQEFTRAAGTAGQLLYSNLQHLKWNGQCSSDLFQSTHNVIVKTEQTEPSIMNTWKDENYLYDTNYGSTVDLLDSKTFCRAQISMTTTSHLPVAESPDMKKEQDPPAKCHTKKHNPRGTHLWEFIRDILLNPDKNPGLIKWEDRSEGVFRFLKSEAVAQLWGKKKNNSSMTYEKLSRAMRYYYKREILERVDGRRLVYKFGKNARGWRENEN
# Method in brief: as §1
# [7] = target: SPI1 (Homo sapiens, UniProt P17947 1-270); conditions: protein: recombinant; tags: N-terminal GST; dsDNA, one strand shown
# Method in brief: as §1
# [8] = target: SPIB (Homo sapiens, UniProt Q01892 1-262); conditions: protein: recombinant; tags: N-terminal GST; dsDNA, one strand shown
# Chain of SPIB (Q01892 whole entry): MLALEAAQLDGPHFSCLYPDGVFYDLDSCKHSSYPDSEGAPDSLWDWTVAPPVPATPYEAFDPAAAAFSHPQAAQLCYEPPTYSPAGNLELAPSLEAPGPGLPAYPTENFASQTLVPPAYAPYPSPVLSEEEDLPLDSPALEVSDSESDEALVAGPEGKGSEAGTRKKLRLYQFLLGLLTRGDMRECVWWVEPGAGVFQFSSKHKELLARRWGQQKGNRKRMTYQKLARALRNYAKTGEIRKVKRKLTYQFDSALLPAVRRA
# Method in brief: as §1
# [9] = target: T6, FEV (Homo sapiens, UniProt Q99581 1-238); conditions: protein: recombinant; tags: N-terminal GST; dsDNA, one strand shown
# T6 sequence: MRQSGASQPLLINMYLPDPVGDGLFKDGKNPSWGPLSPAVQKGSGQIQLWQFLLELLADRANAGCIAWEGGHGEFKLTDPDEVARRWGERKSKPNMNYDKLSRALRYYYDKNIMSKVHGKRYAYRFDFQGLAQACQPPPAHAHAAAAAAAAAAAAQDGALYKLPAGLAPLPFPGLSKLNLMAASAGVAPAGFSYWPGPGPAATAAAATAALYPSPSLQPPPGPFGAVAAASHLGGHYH
# Method in brief: as §1
# [10] = target: ETV5 (Homo sapiens, UniProt P41161 1-510); conditions: protein: recombinant; tags: N-terminal GST; dsDNA, one strand shown
# Chain of ETV5 (P41161 whole entry): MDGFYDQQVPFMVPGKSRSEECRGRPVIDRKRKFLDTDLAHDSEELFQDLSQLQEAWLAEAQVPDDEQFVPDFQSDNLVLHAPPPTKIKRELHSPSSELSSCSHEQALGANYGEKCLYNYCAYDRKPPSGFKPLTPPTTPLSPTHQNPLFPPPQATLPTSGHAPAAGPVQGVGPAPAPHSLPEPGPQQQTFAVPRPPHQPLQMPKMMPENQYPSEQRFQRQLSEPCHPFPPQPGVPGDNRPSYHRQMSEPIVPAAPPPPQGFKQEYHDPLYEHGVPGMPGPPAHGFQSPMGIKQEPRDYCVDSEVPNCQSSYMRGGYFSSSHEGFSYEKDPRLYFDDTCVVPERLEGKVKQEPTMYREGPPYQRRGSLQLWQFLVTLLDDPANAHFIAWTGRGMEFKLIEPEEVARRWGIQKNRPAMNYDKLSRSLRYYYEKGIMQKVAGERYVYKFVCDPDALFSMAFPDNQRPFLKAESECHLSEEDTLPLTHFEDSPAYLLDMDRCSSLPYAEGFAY
# Method in brief: as §1
# [11] = target: HSF1 (Homo sapiens, UniProt Q00613 1-529); conditions: protein: recombinant; tags: N-terminal GST; chain copies: 3; dsDNA, one strand shown
# Chain of HSF1 (Q00613 whole entry): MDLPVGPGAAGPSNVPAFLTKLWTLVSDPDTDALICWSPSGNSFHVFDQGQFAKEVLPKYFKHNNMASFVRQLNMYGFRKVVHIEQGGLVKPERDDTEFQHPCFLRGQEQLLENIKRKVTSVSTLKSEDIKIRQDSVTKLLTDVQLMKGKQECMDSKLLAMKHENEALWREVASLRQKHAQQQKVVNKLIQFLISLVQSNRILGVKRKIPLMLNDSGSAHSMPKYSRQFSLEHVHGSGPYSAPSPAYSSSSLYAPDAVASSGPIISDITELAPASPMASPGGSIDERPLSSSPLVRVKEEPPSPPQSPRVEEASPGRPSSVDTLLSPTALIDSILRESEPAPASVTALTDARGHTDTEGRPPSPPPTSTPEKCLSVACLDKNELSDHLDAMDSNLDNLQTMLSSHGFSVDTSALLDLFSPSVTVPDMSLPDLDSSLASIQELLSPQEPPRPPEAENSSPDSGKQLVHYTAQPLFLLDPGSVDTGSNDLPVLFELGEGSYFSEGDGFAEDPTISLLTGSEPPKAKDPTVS
# Method in brief: as §1
# [12] = target: T7, SPIC (Homo sapiens, UniProt Q8N5J4 1-248); conditions: protein: recombinant; tags: N-terminal GST; dsDNA, one strand shown
# T7 sequence: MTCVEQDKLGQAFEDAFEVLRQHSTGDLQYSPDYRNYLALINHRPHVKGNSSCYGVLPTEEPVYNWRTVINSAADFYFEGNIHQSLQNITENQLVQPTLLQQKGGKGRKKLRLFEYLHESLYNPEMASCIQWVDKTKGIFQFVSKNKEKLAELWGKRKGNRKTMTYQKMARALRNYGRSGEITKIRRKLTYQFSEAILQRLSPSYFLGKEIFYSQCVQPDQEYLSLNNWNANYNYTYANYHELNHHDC
# Method in brief: as §1
# [13] = target: ELF4 (Homo sapiens, UniProt Q99607 1-663); conditions: protein: recombinant; tags: N-terminal GST; dsDNA, one strand shown
# Chain of ELF4 (Q99607 whole entry): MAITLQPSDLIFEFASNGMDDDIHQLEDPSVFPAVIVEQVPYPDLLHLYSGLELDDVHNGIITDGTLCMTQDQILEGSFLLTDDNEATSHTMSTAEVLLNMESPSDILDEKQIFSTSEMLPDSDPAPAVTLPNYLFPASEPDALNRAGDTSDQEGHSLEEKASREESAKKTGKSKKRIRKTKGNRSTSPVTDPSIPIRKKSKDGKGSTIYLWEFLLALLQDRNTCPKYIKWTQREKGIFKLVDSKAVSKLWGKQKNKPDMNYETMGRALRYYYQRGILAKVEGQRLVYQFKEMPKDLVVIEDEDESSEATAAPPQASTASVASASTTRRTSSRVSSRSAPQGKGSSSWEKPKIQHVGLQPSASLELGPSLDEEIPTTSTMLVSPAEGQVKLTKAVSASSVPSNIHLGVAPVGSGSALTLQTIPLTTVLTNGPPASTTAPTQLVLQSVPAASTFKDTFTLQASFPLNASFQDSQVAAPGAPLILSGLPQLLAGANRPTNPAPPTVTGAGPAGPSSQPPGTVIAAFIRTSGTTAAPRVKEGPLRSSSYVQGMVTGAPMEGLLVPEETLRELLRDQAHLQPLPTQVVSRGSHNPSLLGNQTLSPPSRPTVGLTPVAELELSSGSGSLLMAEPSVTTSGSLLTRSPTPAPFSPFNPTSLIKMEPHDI
# Method in brief: as §1
# [14] = target: T8, ELK4 (Homo sapiens, UniProt P28324-2 1-405); conditions: protein: recombinant; tags: N-terminal GST; dsDNA, one strand shown
# T8 sequence: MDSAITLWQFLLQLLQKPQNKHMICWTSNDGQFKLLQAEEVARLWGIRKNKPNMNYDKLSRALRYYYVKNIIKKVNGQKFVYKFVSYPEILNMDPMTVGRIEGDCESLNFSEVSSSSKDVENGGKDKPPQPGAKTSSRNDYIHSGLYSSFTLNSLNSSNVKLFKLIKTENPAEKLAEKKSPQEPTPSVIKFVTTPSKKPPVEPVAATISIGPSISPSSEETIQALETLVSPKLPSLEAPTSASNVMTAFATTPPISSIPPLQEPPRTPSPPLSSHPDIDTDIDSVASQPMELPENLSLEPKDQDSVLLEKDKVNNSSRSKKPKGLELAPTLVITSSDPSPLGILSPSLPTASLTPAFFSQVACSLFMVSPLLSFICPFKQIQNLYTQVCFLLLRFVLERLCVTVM
# Method in brief: as §1
# [15] = target: T9, ETV2 (Homo sapiens, UniProt O00321 1-342); conditions: protein: recombinant; tags: N-terminal GST; dsDNA, one strand shown
# T9 sequence: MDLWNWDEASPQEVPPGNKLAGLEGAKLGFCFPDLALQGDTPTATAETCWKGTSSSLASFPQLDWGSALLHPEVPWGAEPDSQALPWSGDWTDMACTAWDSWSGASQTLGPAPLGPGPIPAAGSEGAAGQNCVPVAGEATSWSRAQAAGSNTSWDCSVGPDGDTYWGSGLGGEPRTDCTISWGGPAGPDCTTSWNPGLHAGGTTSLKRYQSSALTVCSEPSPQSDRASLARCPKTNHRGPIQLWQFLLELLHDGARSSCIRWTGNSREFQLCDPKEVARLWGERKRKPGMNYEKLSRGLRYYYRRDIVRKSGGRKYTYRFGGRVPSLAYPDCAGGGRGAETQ
# Method in brief: as §1
# [16] = target: T10, ELF3 (Homo sapiens, UniProt P78545 1-371); conditions: protein: recombinant; tags: N-terminal GST; dsDNA, one strand shown
# T10 sequence: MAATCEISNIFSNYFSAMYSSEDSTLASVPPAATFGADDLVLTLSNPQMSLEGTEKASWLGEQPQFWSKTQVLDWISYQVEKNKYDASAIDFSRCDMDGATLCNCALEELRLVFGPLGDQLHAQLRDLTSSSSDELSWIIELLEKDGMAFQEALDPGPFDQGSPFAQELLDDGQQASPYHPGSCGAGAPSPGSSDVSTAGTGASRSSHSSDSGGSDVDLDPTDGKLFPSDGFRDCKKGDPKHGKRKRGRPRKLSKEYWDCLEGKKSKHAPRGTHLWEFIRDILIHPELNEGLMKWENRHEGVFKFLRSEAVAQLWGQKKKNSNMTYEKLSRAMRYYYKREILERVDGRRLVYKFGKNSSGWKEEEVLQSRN
# Method in brief: as §1
# [17] = target: CRX (Homo sapiens, UniProt O43186 1-299); conditions: protein: recombinant; tags: N-terminal GST; dsDNA, one strand shown
# Chain of CRX (O43186 whole entry): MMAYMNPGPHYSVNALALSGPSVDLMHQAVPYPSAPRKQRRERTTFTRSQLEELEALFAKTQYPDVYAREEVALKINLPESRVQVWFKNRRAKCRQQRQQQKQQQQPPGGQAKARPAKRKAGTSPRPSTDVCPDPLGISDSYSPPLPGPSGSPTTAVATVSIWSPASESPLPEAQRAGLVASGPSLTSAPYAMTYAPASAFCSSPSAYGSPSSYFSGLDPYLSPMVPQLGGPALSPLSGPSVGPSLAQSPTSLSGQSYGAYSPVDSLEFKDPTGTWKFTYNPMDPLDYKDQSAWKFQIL
# Method in brief: as §1
# [18] = target: ETV1 (Homo sapiens, UniProt P50549 1-477); conditions: protein: recombinant; tags: N-terminal GST; dsDNA, one strand shown
# Chain of ETV1 (P50549 whole entry): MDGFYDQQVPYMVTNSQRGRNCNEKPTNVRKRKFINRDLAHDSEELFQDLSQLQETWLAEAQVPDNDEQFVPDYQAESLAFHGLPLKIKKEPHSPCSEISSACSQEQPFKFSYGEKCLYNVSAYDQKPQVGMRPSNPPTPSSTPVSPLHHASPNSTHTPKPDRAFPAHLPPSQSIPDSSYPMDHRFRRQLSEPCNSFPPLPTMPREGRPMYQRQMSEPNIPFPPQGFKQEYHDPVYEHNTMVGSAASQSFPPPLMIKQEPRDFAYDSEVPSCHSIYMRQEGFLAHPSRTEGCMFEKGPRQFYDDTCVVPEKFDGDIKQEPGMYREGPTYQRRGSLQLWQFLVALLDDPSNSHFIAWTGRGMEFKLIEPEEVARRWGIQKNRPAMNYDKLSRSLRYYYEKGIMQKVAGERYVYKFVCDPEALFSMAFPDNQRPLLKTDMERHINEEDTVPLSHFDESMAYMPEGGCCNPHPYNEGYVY
# Method in brief: as §1
sequence,measurement,setting,value
TCACTA,binding signal,[1],"1.21 fold enrichment (6-mer frequency, TF over GST control)"
same,binding signal,[2],"1.22 fold enrichment (6-mer frequency, TF over GST control)"
same,binding signal,[3],"1.17 fold enrichment (6-mer frequency, TF over GST control)"
same,binding signal,[4],"1.17 fold enrichment (6-mer frequency, TF over GST control)"
same,binding signal,[5],"1.21 fold enrichment (6-mer frequency, TF over GST control)"
same,binding signal,[6],"1.17 fold enrichment (6-mer frequency, TF over GST control)"
same,binding signal,[7],"1.23 fold enrichment (6-mer frequency, TF over GST control)"
same,binding signal,[8],"1.25 fold enrichment (6-mer frequency, TF over GST control)"
same,binding signal,[9],"1.11 fold enrichment (6-mer frequency, TF over GST control)"
same,binding signal,[10],"1.06 fold enrichment (6-mer frequency, TF over GST control)"
same,binding signal,[11],"1.16 fold enrichment (6-mer frequency, TF over GST control)"
same,binding signal,[12],"1.16 fold enrichment (6-mer frequency, TF over GST control)"
same,binding signal,[13],"1.12 fold enrichment (6-mer frequency, TF over GST control)"
same,binding signal,[14],"1.28 fold enrichment (6-mer frequency, TF over GST control)"
same,binding signal,[15],"1.18 fold enrichment (6-mer frequency, TF over GST control)"
same,binding signal,[16],"1.19 fold enrichment (6-mer frequency, TF over GST control)"
same,binding signal,[17],"1.27 fold enrichment (6-mer frequency, TF over GST control)"
same,binding signal,[18],"1.06 fold enrichment (6-mer frequency, TF over GST control)"
